KCNQ2 inh – rat KCNQ2 potassium channel inhibitors, primary screen, cell-based, CHO-K1, FluxOR thallium flux, B-score; Potassium voltage-gated channel subfamily KQT member 2 (Rattus norvegicus), O88943; 20 min; active compounds read low; B-score at 10 µM; 1.1% of 310,000 active; AID 2156, 2009;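 active = fluorescence ratio B-score at most minus 3 library SDs, with starting brightness B-score within 2 library SDs, cut at about -5.5 in these data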
KCNQ2 pot – potentiators of rat KCNQ2 potassium channel. B-score at 10 µM. 0.54% of 310,000 active. AID 2239, 2010. CHO-K1 KCNQ2, FluxOR thallium flux fluorescence; active compounds read high. Potassium voltage-gated channel subfamily KQT member 2 (Rattus norvegicus), O88943;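 active = fluorescence ratio B-score at least 3 SD of library B-scores, with initial fluorescence B-score within 3 of them, cut at about 5.3 in these data; same plate scores as AID 2156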;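 note: B-score of peak minus minimum over baseline fluorescence ratio after K+ and Tl+ stimulus; positive B-score means potentiation of KCNQ2 with more thallium influx and brighter signal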
Kir21 conf inh – mouse Kir2.1 channel blockers, retest, confirmation, cell-based, FluxOR thallium flux, duplicate. Kir2.1-expressing cells, FluxOR thallium flux fluorescence; active compounds read low. AID 2032, 2009. shares compounds with KCNQ2 pot. Tl flux remaining, % of negative control (active compounds read low), % at 10 µM. 41% of 2,300 active;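 active = Primary-screen hit whose thallium flux fell at least 3 control SD below untreated wells in both duplicates, with normal baseline fluorescence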;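 note: 0% = blank wells without stimulus and 100% = stimulated no-compound controls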
HEK293 Tl flux – alters thallium flux in parental HEK293 cells, Kir2.1 counter-screen; shares compounds with KCNQ2 pot; FluxOR thallium flux fluorescence; 0% = unstimulated blank wells; FluxOR signal as % of negative control (100 = no effect), % at 10 µM; 19% of 2,300 active; AID 2105;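 active = dye signal at least 3 control SD above or below untreated wells in both duplicates, raw fluorescence within 3, either direction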;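 note: percent is based on the flux ratio of peak minus minimum fluorescence over baseline F0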
CHO-K1 ctr – nonspecific thallium flux increase in parental CHO-K1, confirmation, counter-screen for KCNQ2 potentiator project, cell-based, FluxOR thallium flux, duplicate; shares compounds with KCNQ2 pot; parental CHO-K1 cells, FluxOR thallium flux fluorescence; zero = vehicle mean+3SD, 100% = vehicle-minus-blank window; activity increase over 3SD of controls, % at 10 µM; 43% of 1,200 active;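 active = signal rise of at least 3 SD above the untreated control mean, in both duplicate wells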;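 note: counter screen of KCNQ2 potentiator hits so any rise reflects channel-independent effects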
KCNQ1 sel pot – human KCNQ1 channel potentiation off-target, confirmation, selectivity assay for KCNQ2 potentiator project, cell-based, CHO, FluxOR thallium flux | shares compounds with KCNQ2 pot | CHO KCNQ1 stable, FluxOR thallium flux fluorescence; beyond 3SD, as % of vehicle-control signal | activation over 3SD threshold, % at 10 µM | 28% of 1,200 active | AID 2283, 2010;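 active = fluorescence ratio rise of at least 3 SD of vehicle wells above their mean, in both replicate wells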;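 note: 0% = vehicle mean plus 3 SD and 100% = vehicle minus unstimulated blank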
Target sequence (P51787 whole entry, looked up): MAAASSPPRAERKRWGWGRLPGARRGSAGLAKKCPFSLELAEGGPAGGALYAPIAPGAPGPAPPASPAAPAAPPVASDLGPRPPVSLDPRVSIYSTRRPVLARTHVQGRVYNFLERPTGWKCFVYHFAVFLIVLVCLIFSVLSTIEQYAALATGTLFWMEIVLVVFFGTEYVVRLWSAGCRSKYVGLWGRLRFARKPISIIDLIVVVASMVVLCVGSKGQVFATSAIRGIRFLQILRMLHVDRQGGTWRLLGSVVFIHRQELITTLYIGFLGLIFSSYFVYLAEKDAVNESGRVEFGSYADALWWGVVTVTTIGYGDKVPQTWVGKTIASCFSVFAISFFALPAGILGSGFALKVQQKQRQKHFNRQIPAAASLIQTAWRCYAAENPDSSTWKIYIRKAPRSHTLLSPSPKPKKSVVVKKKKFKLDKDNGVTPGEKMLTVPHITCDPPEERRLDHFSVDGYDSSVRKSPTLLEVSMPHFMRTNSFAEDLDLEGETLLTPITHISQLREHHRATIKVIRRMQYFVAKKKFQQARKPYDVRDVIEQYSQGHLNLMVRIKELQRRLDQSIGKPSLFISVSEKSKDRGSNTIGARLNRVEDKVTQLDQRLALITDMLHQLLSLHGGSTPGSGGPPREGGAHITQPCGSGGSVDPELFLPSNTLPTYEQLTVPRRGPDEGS
KCNQ2 pot conf – rat KCNQ2 channel potentiators, confirmation, cell-based, CHO, FluxOR thallium flux, duplicate. AID 2287, 2010. potentiation, less the hit threshold, % at 10 µM. 68% of 1,200 active. shares compounds with KCNQ2 pot. CHO-KCNQ2 cells, FluxOR thallium flux fluorescence;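 active = fluorescence ratio rising 3 SD or more over the vehicle control mean in both replicates, plus primary screen hit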;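 note: peak minus minimum thallium fluorescence divided by baseline after K/Tl stimulus; 0% = vehicle mean plus 3 SD and 100% = vehicle minus unstimulated blank difference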
Kir21 spec – mouse Kir2.1 channel activation off-target, confirmation, selectivity assay for KCNQ2 potentiator project, cell-based, HEK293, FluxOR thallium flux | 2% of 1,200 active | shares compounds with KCNQ2 pot | activity over 3SD threshold, % at 10 µM | HEK293 Kir2.1, FluxOR thallium flux fluorescence;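 active = fluorescence ratio rise of at least 3 SD above the vehicle-control mean, seen in both replicates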;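 note: 0% = vehicle mean plus 3 SD and 100% = vehicle minus no-stimulus blank window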
KCNQ2 W236L pot – potentiators of retigabine-insensitive KCNQ2 W236L, mechanism study for KCNQ2 potentiator project, cell-based, rat KCNQ2 W236L, CHO, automated patch clamp; shares compounds with KCNQ2 pot; automated patch clamp current; current increase over 3SD of negative controls (%), active compounds read high, % at 25 µM; 10% of 940 active; AID 2558, 2010;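 active = current increase at least 3 SD of the untreated controls above them in both duplicate recordings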
* = called active by the depositor; i = inactive; . = not tested or not shown. This is a sample that favours compounds with a hit; in the whole collection about 1.6% have one here.

SMILES	KCNQ2 inh	KCNQ2 pot	Kir21 conf inh	HEK293 Tl flux	others
COC(=O)c1ccc(COc2ccccc2OC)o1	i	0.51	.	.
O=S(=O)(c1ccc(Cl)s1)N1CCN(CCc2ccccc2)CC1	i	0.56	.	.
COc1nnc(-c2ccc(N3CCOCC3)c(NC(=O)C3CCCCC3)c2)c2ccccc12	i	.	.	.
CSc1nc2c(c(=O)[nH]1)C(c1cccc(Cl)c1)CC(=O)N2 (configuration not stated)	i	0.81	.	.
CC1(C)CSC(=NCc2ccccc2)N1C(=O)c1cccc([N+](=O)[O-])c1	i	1.4	.	.
Cc1cc(SCC(=O)NCC(c2cccs2)N2CCOCC2)c(C)cc1Br (configuration not stated)	i	5.4*	i	i	CHO-K1 ctr=38*;KCNQ1 sel pot=-11;KCNQ2 pot conf=-5;Kir21 spec=-48;KCNQ2 W236L pot=i
Cc1ccc(N=C(NO)c2cnccc2C(F)(F)F)c(C)c1	i	7.4*	i	i	CHO-K1 ctr=-2;KCNQ1 sel pot=-14;KCNQ2 pot conf=-26;Kir21 spec=-39
Nc1cc(-c2ccc(Cl)cc2)nn1S(=O)(=O)c1cccc2nsnc12	i	5.1	.	.
CCn1c(COc2ccc(=O)n(-c3ccccc3)n2)nnc1SCc1ccc(C)cc1	i	.	.	.
O=C(N/C(=C\c1cccc([N+](=O)[O-])c1)C(=O)N1CCOCC1)c1ccco1	i	.	.	.
NC(=O)c1ccc(-n2nnnc2SCC(=O)Nc2ccc(F)cc2)cc1	i	1.6	.	.
O=C(COc1ccc2ccccc2c1)NNC(=O)C(=O)Nc1ccccc1	i	12*	i	i	CHO-K1 ctr=-5;KCNQ1 sel pot=-7;KCNQ2 pot conf=-10;Kir21 spec=-38;KCNQ2 W236L pot=i
COC(=O)[C@H](Cc1ccccc1)NC(=O)c1cc(COc2c(F)cccc2F)on1	i	1.9	.	.
COc1ccc(NC(=O)CCCc2ccccc2)c(OC)c1	i	5.5*	i	i	CHO-K1 ctr=93*;KCNQ1 sel pot=-4;KCNQ2 pot conf=8.7*;Kir21 spec=-24;KCNQ2 W236L pot=i
CCCC(=Nc1ccccc1OC)C1=C(O)CC(c2ccccc2)CC1=O (configuration not stated)	i	.	.	.
Cc1ccc(-c2nn(-c3ccc(F)cc3)cc2C(=O)N(C)CC(=O)Nc2ccc(N3CCOCC3)cc2)cc1	i	.	.	.
CC(C)(C)OC(=O)N1CCC[C@H]1c1nnc(SCc2cccc(Cl)c2)o1	i	.	54%*	i
CCCCc1ccc(-c2ccc(Br)cc2O)nc1	i	6*	i	i	CHO-K1 ctr=-11;KCNQ1 sel pot=59*;KCNQ2 pot conf=-9;Kir21 spec=-30
Cc1c(C(=O)N(C)Cc2ccccc2)oc2c(Cl)cccc12	i	.	.	.
Cc1c(Cl)cccc1NC(=S)N(Cc1cccs1)C1CCCC1	i	.	.	.
Cc1nc(SCC(=O)N2CCN(c3ccccc3)CC2)n[nH]1	i	.	.	.
CCOC(=O)c1c(CSc2ccc(CC)cc2)oc2ccc(O)c(CN(C)C)c12	-5.8*	-5.8	16%*	i
Cc1ccc(-n2c(C)n[nH]c2=S)cc1C	i	.	.	.
O=C(OCC(=O)N(CCc1ccccc1)Cc1ccccc1)c1cc(S(=O)(=O)N2CCOCC2)ccc1F	i	.	.	.
O=C(NC(=S)Nc1ccc(Cl)cc1)c1ccccc1	i	.	.	.
SMILES	KCNQ2 inh	KCNQ2 pot	Kir21 conf inh	HEK293 Tl flux	others
Cc1ccc(CNCCCSc2nc(C)cc(C)n2)cc1	i	.	.	.
COc1ccc(-c2noc(CN(C)C(=O)c3ccoc3C)n2)cc1OC	i	2	.	.
Cc1cccc(COCC(Cc2ccccc2)N2CCN(C(=O)c3ccc(Cl)c(Cl)c3)CCC2=O)c1 (configuration not stated)	i	.	.	.
O=C(c1ccccc1)N1CCN(c2ccc(Cl)cc2)CC1	i	.	.	.
CCCOc1ccc(C(=O)NNC(=S)NC(=O)c2ccccc2)cc1	i	20*	i	i	CHO-K1 ctr=-5;KCNQ1 sel pot=3.3*;KCNQ2 pot conf=-18;Kir21 spec=-29
CC1CCN(CCCOc2ccc(Br)cc2Cl)CC1	i	.	38%*	i
N#Cc1c(C(F)(F)F)cc(-c2ccc(F)cc2)[nH]c1=O	i	1.5	.	.
COC(=O)c1ccc(Cn2nnc3c(=O)[nH]c(C4CCCN(S(=O)(=O)c5cccc(Cl)c5)C4)nc32)cc1 (configuration not stated)	i	1.4	.	.
Cc1ccc(-c2nnc(SCc3ccc(C#N)cc3)n2Cc2ccco2)cc1	i	.	.	.
Cc1nc(C)c(-c2csc(Nc3ccccn3)n2)s1	i	5.7*	i	i	CHO-K1 ctr=-14;KCNQ1 sel pot=15*;KCNQ2 pot conf=26*;Kir21 spec=-28;KCNQ2 W236L pot=40%*
NC(=O)c1ccccc1NC(=O)CC12CC3CC(CC(Br)(C3)C1)C2	i	1.1	.	.
Cc1ccccc1CSc1nnc(-c2ccco2)n1Cc1ccco1	i	.	50%*	i
CN(C)CCNC(=O)c1cc2c(s1)-c1ccc(Cl)cc1SC2	-7.6*	-7.6	i	i
CCOC(=O)CN1C(=O)N[C@@H](c2cccc(F)c2)C(C(=O)OC)=C1C	i	.	i	i
Clc1cccc(NCc2nnc(SCc3ccccc3)o2)c1	i	22*	i	i	CHO-K1 ctr=46*;KCNQ1 sel pot=-20;KCNQ2 pot conf=-19;Kir21 spec=-47
CCOC(=O)c1cc2c(=O)n3ccccc3nc2n(CCCOC)c1=NC(=O)C(C)(C)C	i	1.1	.	.
O=S(=O)(c1ccc(Cl)cc1)N1CCN=C1SCc1cccc(Cl)c1	i	.	.	.
COc1ccc(NC(=O)Nc2ccc3c(c2)OCO3)c(C)c1	i	.	.	.
O=C(Nc1ccccc1C(=O)NC(Cc1ccccc1)C(=O)O)c1ccccc1 (configuration not stated)	i	.	.	.
COc1ccc(CCN(C)C(=O)Cc2ccc(-c3ccccc3)cc2)cc1OC	i	.	.	.
O=C(/C=C/c1ccccc1[N+](=O)[O-])N1CCN(C(=O)c2ccco2)CC1	i	0.55	.	.
